Test results: PubChem BioAssay AID2016 (NMMLSC, 2009)
Screen size: about 330,000 compounds; about 1,700 (0.52%) were called active. For the sample, actives were picked, then their nearest neighbours and some compounds at random. Values without a mark were called inactive.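 The calls were made as follows: active = GFP response versus DMSO above a set limit, roughly screen mean plus 3 SD (cut at about 180% in these data); inconclusive = fewer than 70 cells counted for a yeast strain; inactive = the rest.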

test: TOR pathway GLN3 branch reporter MEP2-GFP changes – S. cerevisiae, multiplex flow cytometry, MLPCN library, primary screen (AID 2016);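 also: median GFP fluorescence of the barcode-gated MEP2-GFP cells per well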; settings: S. cerevisiae MEP2-GFP strain, 3 h, at 10 µM, stronger effect = higher value, 100% = DMSO control level

Row | Structure (SMILES) | GFP response vs DMSO
1 | CCc1ccccc1NC(=O)CSc1nnc([C@@H](NC(=O)OC(C)(C)C)C(C)C)o1 | 88.8%
2 | C=CCc1cccc(/C=N/NC(=O)COc2ccc(-n3cnnn3)cc2)c1O | 102%
3 | COc1ccc(NC(=O)CN(C)C(=O)CC2CCCCC2)cc1 | 102%
4 | O=C(CCc1ccc(S(=O)(=O)N2CCOCC2)cc1)NN=C1CCCCCCC1 | 104%
5 | CCCN1C2CCCC1CC(NC(=O)c1cccc(OC)c1)C2 (stereo not drawn) | 93.2%
6 | CN(CCO)Cc1csc2ccc(Br)cc12 | 112%
7 | COc1ccc(NC(=O)CSc2nncc(=O)n2N)cc1OC | 104%
8 | COc1ccccc1C(=O)COC(=O)COc1ccc(C#N)cc1 | 114%
9 | CCOc1ccc(CN(C)C(=O)c2ccc(=O)[nH]c2)cc1 | 104%
10 | Cc1ccc(C(=O)Nc2ccn(C)n2)cc1 | 109%
11 | COc1c(O)ccc2c1CN1CCc3cc4c(cc3C1C2)OCO4 (stereo not drawn) | 205% (active)
12 | Cc1cc(=O)oc2cc(NC(=O)C3CC(=O)N(Cc4ccccc4)C3)ccc12 (stereo not drawn) | 559% [may fluoresce violet] (active)
13 | COc1ccc(O[C@H]2C=C[C@@H](c3ccccc3)O[C@@H]2CO/N=C/C[C@@H]2C=C[C@H](OC(C)=O)[C@@H](COC(C)=O)O2)cc1 | 90%
14 | CCC(=O)c1cc(F)ccc1OCC(=O)Nc1ccc2c(c1)OCCO2 | 104%
15 | Cc1ccc2nc3c(cc(C(=O)NCCc4ccccc4)c(=N)n3CC3CCCO3)c(=O)n2c1 (stereo not drawn) | 238% [may fluoresce violet] (active)
16 | Cc1cc(C=O)c(C)n1-c1ccc(NC2CCCCC2)c([N+](=O)[O-])c1 | 101%
17 | COc1ccccc1OCCNc1cc(N2CCOCC2)ccc1[N+](=O)[O-] | 106%
18 | CC(=O)C1=C(C)NC(=O)NC1c1ccc2c(c1)OCO2 (stereo not drawn) | 179% [may fluoresce violet] (active)
19 | CC(=O)C12CC(C)=C(C)CC1CC1C3CCC4=CC(=O)CCC4(C)C3CCC12C (stereo not drawn) | 101%
20 | CC12c3ccccc3C(c3ccccc31)C1C(=O)N(Cc3cccnc3)C(=O)C12 (stereo not drawn) | 107%
21 | CCc1nc2ccccc2n(CCOCCOCCn2c(=O)c(CC)nc3ccccc32)c1=O | 105%
22 | O=C(CN1CCCCCC1)Nc1c(Cl)cc(Cl)cc1Cl | 98.7%

Row | Structure (SMILES) | GFP response vs DMSO
23 | O=C(O)c1ccc(S(=O)(=O)N2CCOCC2)o1 | 264% [may fluoresce violet] (active)
24 | Cc1ccc(S(=O)(=O)c2nnn3c2nc(N2CCN(c4ccccn4)CC2)c2ccccc23)cc1 | 112%
25 | COc1ccc(-c2cn3cccnc3n2)cc1 | 101%
26 | CCN(CC)Cc1cc(C(C)=O)ccc1O | 103%
27 | COc1ccc(-c2nnn(Cc3nc(N)nc(N4CCCCC4)n3)n2)cc1 | 107%
28 | CCOC(=O)c1cnc(SCC(=O)Nc2ccccc2C(=O)OC)nc1N | 98.3%
29 | O=C(Cn1[nH]c(=O)c2ccccc2c1=O)Nc1cccc(-c2nnc3n2CCCCC3)c1 | 224% [may fluoresce violet] (active)
30 | Cn1sc(=O)c2cc(S(=O)(=O)NC3CC3)ccc21 | 626% [may fluoresce violet] (active)
31 | Cc1nnc(N(Cc2ccco2)C(=O)c2ccno2)s1 | 99%
32 | CCOC(=O)c1c(CN(C)C)n(-c2ccccc2)c2cc(Br)c(O)cc12 | 96.5%
33 | COc1ccc(CNC(=O)COC(=O)C(CCSC)N2C(=O)c3ccccc3C2=O)cc1 (stereo not drawn) | 106%
34 | CCOC(=O)Cn1c(=O)oc2cc(S(=O)(=O)N(C)Cc3ccco3)ccc21 | 91.7%
35 | O=C(NCCCn1ccnc1)C1CCCN(S(=O)(=O)c2cc(Cl)ccc2Cl)C1 (stereo not drawn) | 106%
36 | Cc1cc(=O)oc2c3c(cc(OCC(=O)NCc4ccccn4)c12)OC(C)(C)CC3 | 100%
37 | Cc1cc(C)c2nc(N(CCN(C)C)C(=O)/C=C/c3cccs3)sc2c1 | 110%
38 | COc1ccc(-c2nc(N)sc2C2(O)C(=O)Nc3c(Br)cc(F)cc32)cc1OC (stereo not drawn) | 103%
39 | C=CCN1CC(C)/C(=N\O)CC1C (stereo not drawn) | 93.2%
40 | CCc1cccc(C)c1NS(=O)(=O)c1cc(Br)cnc1N | 105%
41 | O=S(=O)(Nc1ncccn1)c1ccc(NS(=O)(=O)c2cccc(Cl)c2Cl)cc1 | 103%
42 | CC(C)(C)NC(=O)C(c1ccncc1)N(C(=O)CNC(=O)c1ccco1)c1ccc2c(c1)OCO2 (stereo not drawn) | 111%
43 | Cc1c(C(=O)OCC(=O)N2CCCC2=O)oc2ccccc12 | 108%
44 | Cc1ccc(C(=O)N/C(=C/C=C/c2ccccc2)C(=O)NCc2ccco2)cc1 | 95.7%

Row | Structure (SMILES) | GFP response vs DMSO
45 | CCN(CCCNC(=O)CSc1cc(=O)n(C)c2cc(Cl)ccc12)Cc1ccccc1 | 102%
46 | Cc1cccc(NC(=O)c2cccc(C(=O)Nc3cccc(C)c3C)n2)c1C | 181% [may fluoresce violet] (active)
47 | C/C(=N\NS(=O)(=O)c1ccc(Cl)cc1)c1ccc(NC(=O)c2ccco2)cc1 | 102%
48 | Cc1ccc2cc3cc(C(=O)N4CCCCCC4)oc3nc2c1 | 97.2%
49 | O=C1N=C(N2CCOCC2)CS1 | 99.2%
50 | COc1c(C)c2c(c(O)c1C/C=C(\C)CCC(=O)O)C(=O)OC2 | 297% [may fluoresce violet] (active)
51 | COCCNc1nc2nonc2nc1N1CCCC1c1nccs1 (stereo not drawn) | 90.4%
52 | CCn1c(=S)[nH]c2sc3c(c2c1=O)CCCCC3 | 106%
53 | C/C(=N\NC(=O)c1ccc2ccccc2c1)c1cccnc1 | 91.2%
54 | Cc1cccn2c(=O)c3cc(C(=O)NCC4CCCO4)c(=N)n(Cc4ccc(F)cc4)c3nc12 (stereo not drawn) | 92.2%
55 | CCOC(=O)N1CCN(S(=O)(=O)c2ccc(-n3cnnn3)cc2)CC1 | 93.2%
56 | O=C1N(Cc2ccc3c(c2)OCO3)c2ccccc2C1(O)c1c[nH]c2ccccc12 (stereo not drawn) | 104%
57 | Cc1cc(=O)oc2c3c(cc(OCC(=O)NCCC(=O)N[C@@H](C)C(=O)O)c12)OC(C)(C)CC3 | 92.9%
58 | Cc1ccc(-c2nc(CS(=O)(=O)CC(=O)NCc3ccc4c(c3)OCO4)c(C)o2)cc1 | 102%
59 | CCCCc1c(O)nc2n(c1=O)CCS2 | 92.6%
60 | CSc1nc2nc3c(c(=O)n2[nH]1)CCC3 | 95.3%
61 | CCn1c(=O)c([N+](=O)[O-])c(NCc2ccc3c(c2)OCO3)c2ccccc21 | 94.2%
62 | CCN(Cc1cc2cc(C)ccc2[nH]c1=O)S(=O)(=O)c1ccccc1 | 97.6%
63 | Cc1ccc2nc(-c3ccc(SCC(=O)Nc4cc(C)on4)nc3)[nH]c2c1 | 103%
64 | O=C(CC1SC(=Nc2ccccc2F)N(CCN2CCOCC2)C1=O)Nc1ccc(F)cc1F (stereo not drawn) | 177% (active)
65 | O=c1c(-c2ccccc2Cl)c[nH]n1-c1ccccc1 | 99.8%
66 | O=C(Nc1cccc2cccnc12)c1cccc(Cl)c1 | 567% [may fluoresce violet] (active)

Row | Structure (SMILES) | GFP response vs DMSO
67 | CC(=O)O[C@]1(C(C)=O)CC[C@H]2[C@@H]3C=C(C)C4=CC(=O)CC[C@]4(C)[C@H]3CC[C@@]21C | 180% [may fluoresce violet] (active)
68 | O=[N+]([O-])c1ccc(N/N=C/c2ccccc2)cc1 | 102%
69 | C/C(=N\NC(=O)c1cccnc1)c1ccc(-c2ccccc2)cc1 | 189% [may fluoresce violet] (active)
70 | Cc1ccc(F)c(NC(=O)CCc2ccccc2)c1 | 93.7%
71 | O=[N+]([O-])c1cccc(/C=N/Nc2ncc(Br)cn2)c1 | 239% (active)
72 | Cc1cc2cc3c(cc2nc1SCC(=O)Nc1c(C)cccc1C)CCC3 | 94.7%
73 | CCOc1ccc(C(C(=O)NCCOC)N(CCOC)C(=O)CCC(=O)Nc2ccccn2)cc1 (stereo not drawn) | 296% [may fluoresce violet] (active)
74 | O=S(=O)(NC1CC1)c1ccc(F)c(F)c1 | 101%
75 | Cc1ccc(SCC2=NNC(=O)C2)cc1 | 249% [may fluoresce violet] (active)
76 | CC(=O)Nc1ccc(Nc2nc3c(S(=O)(=O)c4ccc(C)c(C)c4)nnn3c3ccccc23)cc1 | 103%
77 | CCS(=O)(=O)Nc1ccc(C2=NN(C(C)=O)C(c3cccs3)C2)cc1 (stereo not drawn) | 107%
78 | COCCN1C(=O)N[C@@H](CCc2ccccc2)[C@H](C(C)=O)[C@H]1C | 86.4%
79 | CC(NCC(=O)Nc1cc(Cl)cc(Cl)c1)c1ccccc1 (stereo not drawn) | 91.3%
80 | CCOc1ncccc1C(=O)OCc1cn2cc(Cl)ccc2n1 | 561% [may fluoresce violet] (active)
81 | CCOC(=O)c1cnc(SCC(=O)Nc2cccc(OC)c2)nc1N | 90.7%
82 | CC(C)CNC(=S)NC(=O)c1ccc(Cl)cc1 | 100%
83 | Cc1cc(NS(=O)(=O)c2ccc(NC(=O)c3cccc(OC(F)F)c3)cc2)nc(C)n1 | 92%
84 | Cc1ccc(C2(c3ccc(C)cc3)NC(=O)N(Cc3c(C)noc3C)C2=O)cc1 | 91.9%
85 | CCOC(=O)N1CCN(S(=O)(=O)c2ccc(OC)cc2)CC1 | 98.6%
86 | O=C(c1cccc(Cl)c1)N1CCN(Cc2ccccc2)CC1 | 110%
87 | COc1ccc(CCNc2cc(N3CCN(C(=O)c4ccccc4OC)CC3)ccc2[N+](=O)[O-])cc1OC | 180% [may fluoresce violet] (active)
88 | CN(Cc1ccc(F)cc1)C(=O)CN1C(=O)c2ccccc2S1(=O)=O | 95%
